PubChem BioAssay (EPA / NIEHS)
Calls of active or inactive are those of the source. Rule for the calls: active = hit-call score of the fitted dose curve at least 0.9, where 1 is the maximum; inactive = score below 0.9.

Key:
[1] = read-out: Thrombomodulin, THBD (gene 7056); test: BSK_CASM3C_Thrombomodulin: BioMAP Diversity Plus: CASM3C Assay for Thrombomodulin Biomarker Activity (AID 2283051); conditions: primary human coronary artery smooth muscle cells; actives raise or lower the signal;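 note: thrombomodulin protein level measured by ELISA 24 h after dosing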
[2] = read-out: Tissue Factor, F3 (gene 2152); test: BSK_CASM3C_TissueFactor: BioMAP Diversity Plus: CASM3C Assay for Tissue Factor Biomarker Activity (AID 2283052); conditions: primary human coronary artery smooth muscle cells; actives raise or lower the signal;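 note: cell surface tissue factor protein level read by ELISA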
[3] = read-out: Interferon-gamma inducible Protein 10 (IP10), CXCL10 (gene 3627); test: BSK_hDFCGF_IP10: BioMAP Diversity Plus: hDFCGF Assay for Interferon-gamma inducible Protein 10 (IP10) Biomarker Activity (AID 2283053); conditions: primary human foreskin fibroblasts; actives raise or lower the signal
Outline: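 IP-10 levels, quantified by ELISA, are taken from human foreskin fibroblast cultures 24 h after chemical treatment, with DMSO serving as negative control and baseline for bidirectional analysis.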

[4] = read-out: Urokinase-type plasminogen activator receptor (uPAR), PLAUR (gene 5329); test: BSK_CASM3C_uPAR: BioMAP Diversity Plus: CASM3C Assay for Urokinase-type plasminogen activator receptor (uPAR) Biomarker Activity (AID 2283054); conditions: primary human coronary artery smooth muscle cells; actives raise or lower the signal;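 note: cell-surface uPAR protein level quantified by ELISA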
[5] = read-out: Vascular cell adhesion molecule 1 (VCAM1), VCAM1 (gene 7412); test: BSK_CASM3C_VCAM1: BioMAP Diversity Plus: CASM3C Assay for Vascular cell adhesion molecule 1 (VCAM1) Biomarker Activity (AID 2283055); conditions: primary human coronary artery smooth muscle cells; actives raise or lower the signal;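 note: VCAM-1 protein level quantified by ELISA on the cells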
[6] = read-out: Collagen III, COL3A1 (gene 1281); test: BSK_hDFCGF_CollagenIII: BioMAP Diversity Plus: hDFCGF Assay for Collagen III Biomarker Activity (AID 2283056); conditions: primary human foreskin fibroblasts; actives raise or lower the signal
Outline: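 Human foreskin primary fibroblasts were exposed to test chemicals for 24 h, after which collagen III was quantified by ELISA. Activity was fitted bidirectionally against DMSO as negative control and baseline.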

[7] = read-out: Epidermal growth factor receptor (EGFR), EGFR (gene 1956); test: BSK_hDFCGF_EGFR: BioMAP Diversity Plus: hDFCGF Assay for Epidermal growth factor receptor (EGFR) Biomarker Activity (AID 2283057); conditions: primary human foreskin fibroblasts; actives raise or lower the signal
Outline: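 Measured by ELISA: EGFR levels on primary human foreskin fibroblasts 24 h after chemical treatment, analysed relative to DMSO with bidirectional fitting.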

[8] = read-out: Interleukin-8 (IL8), CXCL8 (gene 3576); test: BSK_hDFCGF_IL8: BioMAP Diversity Plus: hDFCGF Assay for Interleukin-8 (IL8) Biomarker Activity (AID 2283058); conditions: primary human foreskin fibroblasts; actives raise or lower the signal
Outline: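 hDFCGF human dermal fibroblasts; 24 h chemical exposure; IL-8 by ELISA; bidirectional curve fit vs DMSO baseline; gain or loss of signal scored.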

[9] = BSK_hDFCGF_Proliferation: Cell Proliferation Assessment in the BioMAP Diversity Plus: hDFCGF Assay (AID 2283059); conditions: primary human foreskin fibroblasts;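 note: curves fitted for both rise and fall of signal versus DMSO baseline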
Outline: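 Steps: dose primary human dermal fibroblasts (foreskin); […] fix in 10% TCA; stain with 0.1% SRB; read 560 nm; fit gain or loss of signal against DMSO.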

[10] = read-out: Macrophage colony-stimulating factor (MCSF), CSF1 (gene 1435); test: BSK_hDFCGF_MCSF: BioMAP Diversity Plus: hDFCGF Assay for Macrophage colony-stimulating factor (MCSF) Biomarker Activity (AID 2283060); conditions: primary human foreskin fibroblasts; actives raise or lower the signal
Outline: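 Human foreskin primary fibroblasts were treated with test chemical for 24 h, and M-CSF was then measured by ELISA. Data were fitted bidirectionally against DMSO as the negative control and activity baseline.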

[11] = BSK_hDFCGF_SRB: Viability Assessment in the BioMAP Diversity Plus: hDFCGF Assay (AID 2283061); conditions: primary human foreskin fibroblasts;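 note: cells exposed to compound for 24 h before the read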
Outline: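 Human foreskin primary fibroblasts were treated with compound and assessed 24 h after dosing. Total protein was measured by sulforhodamine B staining (0.1% SRB after 10% TCA fixation, 560 nm read) as a cytotoxicity marker, with bidirectional fitting against DMSO baseline.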

[12] = read-out: TIMP metallopeptidase inhibitor 1 (TIMP1), TIMP1 (gene 7076); test: BSK_hDFCGF_TIMP1: BioMAP Diversity Plus: hDFCGF Assay for TIMP metallopeptidase inhibitor 1 (TIMP1) Biomarker Activity (AID 2283062); conditions: primary human foreskin fibroblasts; actives raise or lower the signal
Outline: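 Primary human foreskin fibroblasts in the hDFCGF system were dosed with compound for 24 h, then TIMP-1 was measured by ELISA. Activity was fitted bidirectionally relative to DMSO control; parallel SRB staining assessed cytotoxicity.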

[13] = read-out: Monokine induced gamma interferon (MIG), CXCL9 (gene 4283); test: BSK_hDFCGF_MIG: BioMAP Diversity Plus: hDFCGF Assay for Monokine induced gamma interferon (MIG) Biomarker Activity (AID 2283063); conditions: primary human foreskin fibroblasts; actives raise or lower the signal
Outline: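 ELISA read-out of MIG from primary human dermal fibroblasts 24 h post-dosing. Gain or loss of signal fitted bidirectionally, DMSO as baseline.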

[14] = read-out: Matrix Metallopeptidase 1 (MMP1), MMP1 (gene 4312); test: BSK_hDFCGF_MMP1: BioMAP Diversity Plus: hDFCGF Assay for Matrix Metallopeptidase 1 (MMP1) Biomarker Activity (AID 2283064); conditions: primary human foreskin fibroblasts; actives raise or lower the signal
Outline: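 Primary human foreskin fibroblasts in the hDFCGF system were dosed with test chemical, and MMP1 was measured by ELISA 24 h later. Values come from bidirectional curve fitting against the DMSO baseline.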

[15] = read-out: Vascular cell adhesion molecule 1 (VCAM1), VCAM1 (gene 7412); test: BSK_hDFCGF_VCAM1: BioMAP Diversity Plus: hDFCGF Assay for Vascular cell adhesion molecule 1 (VCAM1) Biomarker Activity (AID 2283065); conditions: primary human foreskin fibroblasts; actives raise or lower the signal;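 for AC50: VCAM-1 protein level quantified by ELISA after 24 h chemical exposure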
Outline: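 Primary human foreskin fibroblasts (hDFCGF system) were dosed with chemical and VCAM-1 was measured by ELISA 24 h later. Bidirectional curve fitting used DMSO as negative control and activity baseline.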

[16] = read-out: Plasminogen activator inhibitor-1 (PAI1), SERPINE1 (gene 5054); test: BSK_hDFCGF_PAI1: BioMAP Diversity Plus: hDFCGF Assay for Plasminogen activator inhibitor-1 (PAI1) Biomarker Activity (AID 2283066); conditions: primary human foreskin fibroblasts; actives raise or lower the signal
Outline: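 PAI-1 levels, determined by ELISA, served as the endpoint in human foreskin fibroblast cultures exposed to compound for 24 h, with DMSO as baseline.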

[17] = read-out: Intercellular Adhesion Molecule 1 (ICAM1), ICAM1 (gene 3383); test: BSK_KF3CT_ICAM1: BioMAP Diversity Plus: KF3CT Assay for Intercellular Adhesion Molecule 1 (ICAM1) Biomarker Activity (AID 2283067); conditions: primary human keratinocytes with fibroblasts; actives raise or lower the signal
Outline: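 Human keratinocyte plus foreskin fibroblast primary co-culture was exposed to chemical for 24 h. ICAM-1 was then quantified by ELISA, and the data were fit bidirectionally against DMSO as the negative control and baseline.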

[18] = read-out: Interferon-gamma inducible Protein 10 (IP10), CXCL10 (gene 3627); test: BSK_KF3CT_IP10: BioMAP Diversity Plus: KF3CT Assay for Interferon-gamma inducible Protein 10 (IP10) Biomarker Activity (AID 2283068); conditions: primary human keratinocytes with fibroblasts; actives raise or lower the signal
Outline: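 KF3CT co-culture (keratinocytes + foreskin fibroblasts), 24 h compound, IP-10 by ELISA; bidirectional fit vs DMSO baseline.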

[19] = BSK_KF3CT_SRB: Viability Assessment in the BioMAP Diversity Plus: KF3CT Assay (AID 2283069); conditions: primary human keratinocytes with fibroblasts
Outline: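 Human primary keratinocyte plus foreskin fibroblast co-culture exposed to chemicals for 24 h. Total protein measured by 0.1% sulforhodamine B staining after 10% TCA fixation, read at 560 nm; bidirectional fitting versus DMSO baseline.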

[20] = read-out: Interleukin-1 alpha (IL1a), IL1A (gene 3552); test: BSK_KF3CT_IL1a: BioMAP Diversity Plus: KF3CT Assay for Interleukin-1 alpha (IL1a) Biomarker Activity (AID 2283070); conditions: primary human keratinocytes with fibroblasts; actives raise or lower the signal
Outline: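 Human keratinocyte plus foreskin fibroblast primary co-culture, sampled 24 h after chemical dosing. IL-1a measured by ELISA; responses fitted bidirectionally against DMSO baseline (negative control), so gain or loss of signal both count.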

Measured: AC50

CNC(=O)ON=C(SC)C(=O)N(C)C
inactive: all assays above

COP(=O)(NC(C)=O)SC (configuration not stated)
not listed: [19]
inactive: all other assays above

CCCSP(=O)(OCC)Oc1ccc(Br)cc1Cl (configuration not stated)
active: [1] 11.5 µM | [3] 20 µM | [6] 20 µM | [9] 31.7 µM | [10] 17.4 µM | [15] 27.7 µM | [19] 22.7 µM
inactive: all other assays above

CC(C1CC1)C(O)(Cn1cncn1)c1ccc(Cl)cc1 (configuration not stated)
active: [9] 29.9 µM
inactive: all other assays above

CCc1cccc(CC)c1N(COC)C(=O)CCl
active: [3] 11.2 µM | [6] 11.1 µM | [9] 13.8 µM | [10] 18.9 µM | [11] 24 µM | [13] 10.1 µM | [15] 8.35 µM
inactive: all other assays above

CCCCOC(=O)[C@@H](C)Oc1ccc(Oc2ccc(C#N)cc2F)cc1
inactive: all assays above

COP(=O)(OC)SCn1c(=O)oc2cc(Cl)cnc21
inactive: [2] | [7] | [20]
active: [1] 5.31 µM | [3] 13 µM | [4] 35.5 µM | [5] 20 µM | [6] 14.7 µM | [8] 30.8 µM | [9] 10.1 µM | [10] 10.4 µM | [11] 13.8 µM | [12] 12 µM | [13] 19.3 µM | [14] 30.6 µM | [15] 16.3 µM | [16] 17 µM | [17] 18 µM | [18] 16.5 µM

CSc1nc(NC(C)C)nc(NC(C)C)n1
not listed: [19]
inactive: all other assays above

CCOP(=O)(OCC)Oc1cc(C)nc(C(C)C)n1
active: [6] 31.7 µM | [9] 25.9 µM | [10] 34.3 µM | [12] 14.9 µM | [14] 20 µM | [16] 7.42 µM
inactive: all other assays above

CCCSP(=O)(OCC)SCCC
inactive: all assays above

Cc1ccn2nc(S(=O)(=O)Nc3c(F)cccc3F)nc2n1
inactive: all assays above

COc1ccc(C(=CC(=O)N2CCOCC2)c2ccc(Cl)cc2)cc1OC
active: [5] 7.56 µM | [16] 7.96 µM
inactive: all other assays above
